Targets with a hit are over-represented here; the source holds about 7,900 in all. About 0.6% of all pairs of compound and target were hits.
Compound: CS(=O)(=O)c1ccc(-c2cnc(N)c(C(=O)Nc3ccccc3)n2)cc1
Assay: log2 fold change, soluble protein after heating vs DMSO (PISA); higher = thermal stabilisation; K562 cells, 10 uM, 30 min; active = over 0.2 and 3.5 SD of the protein, either way, in both replicates (recomputed)
Procedure, shortened: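 K562 cells at 2×10^6 cells/mL were treated with 10 μM compound for 30 min. Aliquots were heated for 3 min across 48°C-58°C, pooled, and extracted in PBS with 0.5% NP-40 at 4°C; soluble protein was the supernatant after 21,000xg for 90 min. Soluble protein was quantified by TMTpro 16plex LC-MS/MS with channel sums equalised, and reported as log2 fold change in thermal stability against DMSO controls, with values from duplicates.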

Chain of UniProt Q9C073 (Q9C073 whole entry, looked up): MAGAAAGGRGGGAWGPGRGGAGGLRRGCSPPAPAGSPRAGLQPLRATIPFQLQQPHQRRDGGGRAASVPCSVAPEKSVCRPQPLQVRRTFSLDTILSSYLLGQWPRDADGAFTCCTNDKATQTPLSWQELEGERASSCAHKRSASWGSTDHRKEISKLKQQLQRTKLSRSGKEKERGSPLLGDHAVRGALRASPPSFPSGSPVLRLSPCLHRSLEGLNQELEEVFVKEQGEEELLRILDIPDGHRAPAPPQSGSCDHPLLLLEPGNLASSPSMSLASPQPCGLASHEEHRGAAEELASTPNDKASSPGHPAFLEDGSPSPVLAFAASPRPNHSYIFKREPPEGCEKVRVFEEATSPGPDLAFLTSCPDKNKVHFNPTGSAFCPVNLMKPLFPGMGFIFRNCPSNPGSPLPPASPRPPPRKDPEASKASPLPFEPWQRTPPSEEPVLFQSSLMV
Chain of UniProt O60610 (O60610 whole entry, looked up): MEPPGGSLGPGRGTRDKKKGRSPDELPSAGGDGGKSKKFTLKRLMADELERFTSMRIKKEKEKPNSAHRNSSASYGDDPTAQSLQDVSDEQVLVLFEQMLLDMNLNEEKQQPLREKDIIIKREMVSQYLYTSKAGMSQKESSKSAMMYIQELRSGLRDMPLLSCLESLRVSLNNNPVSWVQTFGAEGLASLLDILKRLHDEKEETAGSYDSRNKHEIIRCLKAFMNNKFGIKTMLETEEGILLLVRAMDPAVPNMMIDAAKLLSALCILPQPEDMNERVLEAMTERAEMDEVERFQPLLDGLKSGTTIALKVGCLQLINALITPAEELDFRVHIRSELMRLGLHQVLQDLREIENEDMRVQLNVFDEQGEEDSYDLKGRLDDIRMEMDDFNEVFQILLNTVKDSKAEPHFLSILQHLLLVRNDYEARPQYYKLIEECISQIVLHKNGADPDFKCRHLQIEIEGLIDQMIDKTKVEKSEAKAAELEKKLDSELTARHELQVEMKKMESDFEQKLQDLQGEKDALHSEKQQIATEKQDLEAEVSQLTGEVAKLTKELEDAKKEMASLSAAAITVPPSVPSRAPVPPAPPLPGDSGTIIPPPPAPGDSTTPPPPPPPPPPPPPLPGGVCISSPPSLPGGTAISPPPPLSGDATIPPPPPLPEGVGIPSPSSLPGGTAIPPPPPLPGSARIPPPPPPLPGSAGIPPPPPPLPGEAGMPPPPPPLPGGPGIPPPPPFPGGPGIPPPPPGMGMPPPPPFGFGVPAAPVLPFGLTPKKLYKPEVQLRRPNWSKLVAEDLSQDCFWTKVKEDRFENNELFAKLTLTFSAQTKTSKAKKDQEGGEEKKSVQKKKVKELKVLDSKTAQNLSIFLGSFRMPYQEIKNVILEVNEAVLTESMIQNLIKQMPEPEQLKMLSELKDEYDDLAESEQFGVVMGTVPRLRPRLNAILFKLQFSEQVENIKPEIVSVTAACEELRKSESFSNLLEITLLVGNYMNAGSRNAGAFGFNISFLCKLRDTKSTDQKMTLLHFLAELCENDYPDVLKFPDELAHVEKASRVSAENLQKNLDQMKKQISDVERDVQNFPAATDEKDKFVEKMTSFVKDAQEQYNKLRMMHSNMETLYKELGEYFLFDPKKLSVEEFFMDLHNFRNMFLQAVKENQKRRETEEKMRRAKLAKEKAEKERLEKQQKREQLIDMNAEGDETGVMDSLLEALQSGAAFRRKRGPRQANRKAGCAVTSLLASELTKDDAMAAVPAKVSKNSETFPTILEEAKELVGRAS
Chain of UniProt Q9HBU6 (Q9HBU6 whole entry, looked up): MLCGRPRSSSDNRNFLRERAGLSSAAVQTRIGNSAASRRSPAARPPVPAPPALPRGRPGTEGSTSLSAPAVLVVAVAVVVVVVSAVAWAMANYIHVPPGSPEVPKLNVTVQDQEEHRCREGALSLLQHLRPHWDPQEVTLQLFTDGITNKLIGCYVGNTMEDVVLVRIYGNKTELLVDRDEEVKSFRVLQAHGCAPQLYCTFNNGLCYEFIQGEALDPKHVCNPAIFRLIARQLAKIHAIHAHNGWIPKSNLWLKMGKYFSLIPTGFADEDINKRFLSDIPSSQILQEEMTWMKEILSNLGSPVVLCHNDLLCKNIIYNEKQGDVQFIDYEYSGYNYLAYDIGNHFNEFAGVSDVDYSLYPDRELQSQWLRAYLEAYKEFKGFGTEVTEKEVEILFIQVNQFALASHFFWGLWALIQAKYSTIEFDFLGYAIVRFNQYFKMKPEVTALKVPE
Chain of UniProt P50570 (P50570 whole entry, looked up): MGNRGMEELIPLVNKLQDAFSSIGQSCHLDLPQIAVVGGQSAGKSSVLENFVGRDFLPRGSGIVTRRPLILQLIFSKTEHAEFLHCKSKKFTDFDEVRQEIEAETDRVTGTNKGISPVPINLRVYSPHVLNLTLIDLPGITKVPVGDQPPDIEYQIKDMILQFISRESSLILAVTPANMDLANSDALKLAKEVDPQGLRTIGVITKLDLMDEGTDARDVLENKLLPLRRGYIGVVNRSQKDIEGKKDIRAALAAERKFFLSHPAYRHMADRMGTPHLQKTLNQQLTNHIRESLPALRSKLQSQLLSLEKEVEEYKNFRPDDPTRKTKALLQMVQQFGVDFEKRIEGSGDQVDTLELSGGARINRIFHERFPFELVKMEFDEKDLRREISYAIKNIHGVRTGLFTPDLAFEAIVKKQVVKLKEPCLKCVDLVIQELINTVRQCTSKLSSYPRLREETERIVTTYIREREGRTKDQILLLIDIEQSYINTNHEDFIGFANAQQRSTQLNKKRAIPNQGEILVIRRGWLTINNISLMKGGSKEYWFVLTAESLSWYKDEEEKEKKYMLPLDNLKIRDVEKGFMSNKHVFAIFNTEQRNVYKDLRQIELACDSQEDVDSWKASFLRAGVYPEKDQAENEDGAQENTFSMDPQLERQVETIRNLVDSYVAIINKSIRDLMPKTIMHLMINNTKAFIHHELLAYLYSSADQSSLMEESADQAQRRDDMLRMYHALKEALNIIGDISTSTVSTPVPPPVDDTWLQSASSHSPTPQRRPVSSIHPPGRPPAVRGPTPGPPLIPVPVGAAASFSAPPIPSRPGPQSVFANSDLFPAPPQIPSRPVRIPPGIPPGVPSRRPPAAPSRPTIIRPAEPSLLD
Chain of UniProt Q16850 (Q16850 whole entry, looked up): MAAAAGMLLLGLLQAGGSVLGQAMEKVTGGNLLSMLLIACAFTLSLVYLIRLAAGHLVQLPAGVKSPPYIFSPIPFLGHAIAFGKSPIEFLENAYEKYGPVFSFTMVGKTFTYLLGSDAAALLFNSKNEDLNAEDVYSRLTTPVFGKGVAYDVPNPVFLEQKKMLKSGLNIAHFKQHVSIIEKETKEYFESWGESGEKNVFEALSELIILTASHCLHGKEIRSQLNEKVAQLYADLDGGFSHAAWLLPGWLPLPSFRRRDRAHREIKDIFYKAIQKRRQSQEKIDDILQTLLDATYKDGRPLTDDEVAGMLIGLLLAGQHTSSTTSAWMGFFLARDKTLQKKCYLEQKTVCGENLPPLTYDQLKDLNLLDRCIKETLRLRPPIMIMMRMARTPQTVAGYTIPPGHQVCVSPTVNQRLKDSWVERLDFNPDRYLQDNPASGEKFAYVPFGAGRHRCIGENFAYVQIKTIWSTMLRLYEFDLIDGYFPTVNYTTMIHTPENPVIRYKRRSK
Chain of UniProt P13498 (P13498 whole entry, looked up): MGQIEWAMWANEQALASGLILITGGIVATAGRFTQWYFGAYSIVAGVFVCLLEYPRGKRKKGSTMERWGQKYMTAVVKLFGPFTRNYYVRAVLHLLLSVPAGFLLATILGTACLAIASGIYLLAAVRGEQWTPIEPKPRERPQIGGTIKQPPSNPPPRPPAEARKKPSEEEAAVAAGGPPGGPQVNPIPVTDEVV
Chain of UniProt Q9NWS6 (Q9NWS6 whole entry, looked up): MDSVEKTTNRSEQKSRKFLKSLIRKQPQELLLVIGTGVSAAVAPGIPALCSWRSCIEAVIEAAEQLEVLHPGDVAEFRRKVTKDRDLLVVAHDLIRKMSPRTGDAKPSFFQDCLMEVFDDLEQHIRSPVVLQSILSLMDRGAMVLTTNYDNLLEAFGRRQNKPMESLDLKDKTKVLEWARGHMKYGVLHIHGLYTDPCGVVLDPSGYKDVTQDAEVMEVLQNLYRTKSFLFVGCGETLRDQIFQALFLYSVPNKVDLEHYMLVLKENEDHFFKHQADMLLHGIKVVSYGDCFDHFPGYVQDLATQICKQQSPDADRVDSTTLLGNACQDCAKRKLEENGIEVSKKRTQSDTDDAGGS
Chain of UniProt P18074 (P18074 whole entry, looked up): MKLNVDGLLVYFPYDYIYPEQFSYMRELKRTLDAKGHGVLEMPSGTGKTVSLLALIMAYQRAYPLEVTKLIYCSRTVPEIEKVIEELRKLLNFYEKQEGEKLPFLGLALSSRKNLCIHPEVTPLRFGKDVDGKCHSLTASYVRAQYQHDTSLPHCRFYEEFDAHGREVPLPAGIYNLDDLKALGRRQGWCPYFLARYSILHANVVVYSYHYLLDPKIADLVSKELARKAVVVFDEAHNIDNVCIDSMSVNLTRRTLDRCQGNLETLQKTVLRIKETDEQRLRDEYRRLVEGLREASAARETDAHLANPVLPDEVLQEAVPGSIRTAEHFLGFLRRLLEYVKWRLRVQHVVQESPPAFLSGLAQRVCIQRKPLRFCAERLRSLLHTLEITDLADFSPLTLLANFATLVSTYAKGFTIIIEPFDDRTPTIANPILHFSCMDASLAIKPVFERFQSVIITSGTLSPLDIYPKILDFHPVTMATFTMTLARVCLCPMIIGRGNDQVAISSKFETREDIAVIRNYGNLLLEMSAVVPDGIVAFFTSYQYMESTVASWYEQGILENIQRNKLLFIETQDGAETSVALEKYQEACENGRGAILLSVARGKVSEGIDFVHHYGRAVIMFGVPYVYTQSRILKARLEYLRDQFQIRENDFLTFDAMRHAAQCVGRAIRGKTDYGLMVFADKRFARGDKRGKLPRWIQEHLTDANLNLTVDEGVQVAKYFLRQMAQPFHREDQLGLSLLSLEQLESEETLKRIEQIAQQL

Row | Target | log2 fold change
1 | DOCK8 (UniProt Q8NF50) | 0.216 (inactive)
2 | EEF1B2 (UniProt P24534) | 0.003 (inactive)
3 | CTSL (UniProt P07711) | 0.025 (inactive)
4 | DNM2 (UniProt P50570) | 0.017 (inactive)
5 | EIF2AK1 (UniProt Q9BQI3) | 0.023 (inactive)
6 | DIAPH1 (UniProt O60610) | 0.047 (inactive)
7 | DUS2 (UniProt Q9NX74) | -0.017 (inactive)
8 | ERCC2 (UniProt P18074) | 0.011 (inactive)
9 | DYNC1LI2 (UniProt O43237) | 0.025 (inactive)
10 | DYNC1I2 isoform 5 (UniProt Q13409) | 0.026 (inactive)
11 | DIP2A (UniProt Q14689) | -0.094 (inactive)
12 | DMXL1 (UniProt Q9Y485) | -0.012 (inactive)
13 | DDOST (UniProt P39656) | 0.014 (inactive)
14 | DHFR (UniProt P00374) | -0.009 (inactive)
15 | CUX1 isoform 3 (UniProt P39880) | 0.02 (inactive)
16 | DNAJB12 (UniProt Q9NXW2) | 0.02 (inactive)
17 | CTSV (UniProt O60911) | 0.073 (inactive)
18 | EFCAB14 (UniProt O75071) | 0.045 (inactive)
19 | EXOC5 (UniProt O00471) | -0.02 (inactive)
20 | DUS3L (UniProt Q96G46) | -0.015 (inactive)

Row | Target | log2 fold change
21 | EFL1 (UniProt Q7Z2Z2) | 0.02 (inactive)
22 | DYRK1A isoform 2 (UniProt Q13627) | 0.008 (inactive)
23 | FAF2 (UniProt Q96CS3) | 0.049 (inactive)
24 | ETNK1 (UniProt Q9HBU6) | -0.006 (inactive)
25 | EIF4G1 isoform 8 (UniProt Q04637) | -0.21 (inactive)
26 | DNAH5 (UniProt Q8TE73) | 0.049 (inactive)
27 | EEA1 (UniProt Q15075) | -0.007 (inactive)
28 | DBT (UniProt P11182) | -0.024 (inactive)
29 | FAM118A (UniProt Q9NWS6) | -0.028 (inactive)
30 | CUX1 isoform 2 (UniProt Q13948) | -0.217 (inactive)
31 | DNAH11 (UniProt Q96DT5) | -0.054 (inactive)
32 | EXOSC10 (UniProt Q01780) | 0.126 (inactive)
33 | CYBA (UniProt P13498) | 0.069 (inactive)
34 | FADS1, A0A0A0MR51 | 0.096 (inactive)
35 | FAM117A (UniProt Q9C073) | -0.039 (inactive)
36 | EEF1AKNMT (UniProt Q8N6R0) | -0.011 (inactive)
37 | CYP51A1 (UniProt Q16850) | 0.028 (inactive)
38 | FAM83D (UniProt Q9H4H8) | -0.018 (inactive)
39 | DNTTIP2 (UniProt Q5QJE6) | 0.012 (inactive)
40 | EED, A0A5F9ZI63 | -0.074 (inactive)

From the supplement of paper PMC10849652
